Only some compounds are listed: those with a hit (about 7.4% of all), similar ones and a draw of the others.
SMN2 splice enh = SMN2 splice variant enhancement; AID 1458; hit rate 2.8% among 210,000; HEK293 SMN2-luciferase splicing reporter, luminescence, 30-36 h; Potency, µM (doses to about 46.1 µM), inactives show at the top dose activity change, positive = activation, usual class: activators; further: % of control where 0% means no effect; nearly all actives have a fitted effect of over 55% in size
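HEK293 cells carry an SMN2 […]–luciferase reporter in which exon 7 inclusion puts luciferase in frame. Cells were plated 10-12 h before compound addition, then incubated 30-36 h at 37C. ONE-Glo luminescence was read; sodium butyrate at 4.5 mM final served as control.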
ELG1 genotoxic = inducers of genotoxicity in HEK293T ELG1-luciferase cells; HEK293T ELG1-luciferase reporter, luminescence, 16 h; Potency, µM (highest dose often 46 µM), without a hit: at the highest dose activity change, positive = activation, usual class: activators; hit rate 1.3% among 330,000; AID 504466; further: % of control where 0% means no effect; nearly all actives have a fitted effect of over 60% in size
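Genotoxic stress is detected as increased luminescence from luciferase-tagged ELG1 in HEK293T cells, measured with ONE-Glo after a 16 hr treatment at 37 °C.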
NPC1 prom act = NPC1 promoter activation; AID 485313; Huh7 NPC1 promoter luciferase reporter, 24 h; hit rate 2.4% among 320,000; Potency, µM (doses to about 9.22 µM), for the others: top-dose activation, hits mostly activators; further: % of control where 0% means no effect; nearly all actives have a fitted effect of over 60% in size
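Readout is luciferase luminescence, reflecting NPC1 promoter activation in stably transfected Huh7 cells after 24 h compound exposure at 37 °C in reduced-serum medium with 10% FBS.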
Luc counter = blocks Kinase-Glo luciferase, a counter-screen artifact. Q27757. Kinase-Glo luciferase, ATP luminescence, 8 min. Potency, µM (doses to about 38.3 µM), without a hit: at the top dose activity change, negative = inhibition, most hits filed as inhibitors. hit rate 0.28% among 200,000. AID 1379; further: on the % scale 0 is the no-effect control and ±100 the full control effect; nearly all actives have a fitted effect of over 60% in size
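Recombinant Kinase-Glo luciferase, 10 uM ATP (linear range), luciferin; imidazole pH 7.2 / KCl / MgCl2 / Tween / BSA buffer; 8 min RT; luminescence.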
Rab9 promoter act = activators of Rab9 promoter; Huh7 Rab9 promoter-luciferase reporter, luminescence, 24 h; Potency, µM (titrated, usually from 9.22 µM), for inactives: top-dose activation, negative = inhibition, actives largely listed as activators; hit rate 2.8% among 320,000; further: % of control where 0% means no effect; nearly all actives have a fitted effect of over 60% in size
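Luciferase signal after 10 min detection reagent at ambient indicates Rab9 promoter upregulation; stably transfected Huh7 cells were treated 24 h with compound in DMSO at 37 °C, 5% CO2.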
FLuc counter = firefly luciferase modulation, counter-screen for miR-21 project | purified FLuc, Km substrates, luminescence inhibition | Potency, µM (doses to about 57.5 µM), for inactives: top-dose activity change, negative = inhibition, most hits filed as inhibitors | hit rate 6.9% among 360,000 | P08659;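 further: plate controls were vehicle for no effect and reference inhibitor for full effect; nearly all actives have a fitted effect of over 55% in size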
Target sequence (P08659 whole entry, looked up): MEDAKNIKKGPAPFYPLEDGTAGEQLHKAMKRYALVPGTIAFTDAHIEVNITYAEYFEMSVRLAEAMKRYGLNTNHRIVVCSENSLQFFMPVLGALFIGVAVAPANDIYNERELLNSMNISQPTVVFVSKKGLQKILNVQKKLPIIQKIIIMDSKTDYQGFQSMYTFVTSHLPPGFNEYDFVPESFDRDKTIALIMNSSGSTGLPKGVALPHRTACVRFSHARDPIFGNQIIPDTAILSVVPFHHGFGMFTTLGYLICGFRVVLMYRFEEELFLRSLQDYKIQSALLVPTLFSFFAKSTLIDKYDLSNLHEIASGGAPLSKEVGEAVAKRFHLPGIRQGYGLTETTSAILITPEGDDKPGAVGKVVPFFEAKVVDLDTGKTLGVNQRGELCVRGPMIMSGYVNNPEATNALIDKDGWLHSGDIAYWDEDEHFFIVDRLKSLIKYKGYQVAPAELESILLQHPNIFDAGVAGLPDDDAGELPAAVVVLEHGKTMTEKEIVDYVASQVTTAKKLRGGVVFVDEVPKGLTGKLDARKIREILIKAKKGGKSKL
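Purified P. pyralis luciferase, 10 nM final, with Km-level 10 uM D-luciferin and 10 uM ATP in 50 mM Tris acetate pH 7.5, 10 mM Mg acetate, 0.01% Tween-20, 0.05% BSA; 6-point qHTS titration about 60 µM downward; luminescence read.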
* = called active by the depositor; u = inconclusive; x = no result shown; [ ] = dose if it differs, or a comment. The call rests on the fitted dose curve; in most records, active means well fitted curve in the direction sought with a large enough effect; inconclusive means small, poorly fitted or top-dose-only effect, or another doubt; inactive means no such curve, though single readings can be large; an effect the other way counts as inactive or inconclusive. Potency means the concentration at half of the fitted maximal effect.

SMILES | SMN2 splice enh | ELG1 genotoxic | NPC1 prom act | Luc counter | Rab9 promoter act | FLuc counter
O=c1c2ccccc2n(Cc2c(F)cccc2Cl)c(=O)n1CCc1ccccc1 | -1.4% | x | x | x | x | -11.4%
Cc1ccccc1CSc1nnc(-c2ccncc2)o1 | 16.0% | 12.0% | 8.6% | -0.9% | 16.6% | u
CCOC(=O)CCCNC(=O)N1CCc2nc(-c3ccccc3)c3c(c2C1)CO[C@@H](C)C3 | 6.3%[9.22 µM] | x | x | -5.6%[7.66 µM] | x | x
COc1ccccc1NC(=O)Nc1ccc(CC#N)cc1 | x | u | u | x | u | 21.3µM*
Cc1cc(C)cc(NC2=CC(c3cccc(F)c3)N(c3cc(C)cc(C)c3)C2=O)c1 (configuration not stated) | 2.4% | x | x | x | x | 6.0%
Nc1nc(Nc2ccccc2F)sc1C(=O)c1ccccc1 | x | u | u | x | 0.708µM* | 6.01µM*
O=C(CNc1ccccc1C(=O)O)c1ccccc1 | x | 9.7% | 2.6% | x | u | 19µM*
O=C(Nc1ccccc1F)c1ccc(O)c2ncccc12 | x | x | -38.2% | x | -38.8% | -0.9%
COc1ccc(OC)c(S(=O)(=O)Nc2cccc(-c3ccc(N4CCCCCC4)nn3)c2)c1 | x | -4.3% | -4.1% | x | 7.8% | 16.9µM*
Cc1ccc(-c2nnc(N3CCCCCC3)c3ccccc23)cc1 | x | 1.2% | 14.5% | x | 9.2% | 19µM*
O=C(COc1ccccc1F)Nc1ccc2oc(-c3cccc(Cl)c3)nc2c1 | x | x | x | x | x | -3.1%
Cc1ccc(NC(=S)c2nc3ccccc3[nH]2)cc1 | 28.2µM* | u | 3.98µM* | -20.9% | 0.631µM* | 0.675µM*
COc1cc(OC)cc(C(=O)Nc2ccc3nc4n(c(=O)c3c2)CCCC4)c1 | x | u | 2.82µM* | x | u | u
O=C(NC(N1CCOCC1)C(Cl)(Cl)Cl)c1ccco1 (configuration not stated) | x | 16.4µM* | u | -7.1% | u | 8.49µM*
CC(=O)c1cccc(NC(=O)c2cc(-c3ccco3)nc3ccccc23)c1 | x | -16.8% | 2.1% | x | -3.9% | -17.1%
COc1ccccc1C(=O)NNC(=O)c1cccc(Br)c1 | x | u | 2.82µM* | x | u | 12µM*
CCOc1ccccc1NC(=O)Nc1cc(C(=O)NCc2ccc(C)cc2)ccc1N1CCCC1 | x | x | x | x | x | -1.8%
CSc1ccc(/C=C/c2cc(=O)c3ccccc3[nH]2)cc1 | 16.7% | 13.1% | 15.2% | -2.7% | u | u
O=C(CCSc1ccccc1)N1CCOCC1 | 12.6µM* | 8.2µM* | 2.82µM* | -14.7% | 2.82µM* | 19µM*
Cc1ccc(C(=O)NCCc2c[nH]c3ccccc23)s1 | x | u | 3.55µM* | x | 3.16µM* | 12µM*
CC(C)(C)C(=O)N1CCN(c2nc3ccc(Br)cc3s2)CC1 | x | 4.8% | u | x | u | u
Fc1ccccc1-c1nc2ccccc2[nH]1 | x | u | 3.55µM* | u | 1.78µM* | 9.53µM*
COc1ccc(C2(C)NC(=O)N(CC(=O)Nc3ccc4ccccc4c3)C2=O)cc1OC (configuration not stated) | x | -6.8% | -1.2% | x | -0.6% | 2.3%
O=C(Nc1cccc(-c2nc3ncccc3o2)c1)c1ccc(-c2cccc(Cl)c2Cl)o1 | -17.3% | x | x | x | x | -11.3%
COc1cccc(-c2cc(C(=O)NCC3CCCO3)c3cc(C)cc(C)c3n2)c1 (configuration not stated) | x | 14.9% | -4.1% | x | 16.4% | 1.9µM*
CCOC(=O)CNC(=O)CSc1ncnc2c1nnn2-c1ccc(F)cc1 | -11.6% | 6.7% | 0.2% | -2.3% | -1.5% | u
CC(C)(C)C(=O)Nc1ccc(-c2csnn2)cc1 | x | u | u | x | 2.82µM* | 23.9µM*
O=C(N/N=C/c1ccccn1)c1cc(-c2ccccc2)nc2ccccc12 | x | u | -3.3% | x | 1.3% | 13.5µM*
COc1ccc(C2C=C(c3ccccc3)Nc3nnnn32)cc1 (configuration not stated) | 3.1% | 12.6% | 3.98µM* | -2.7% | u | 3.4%

Screening data: PubChem BioAssay, National Center for Advancing Translational Sciences (NCATS)
